Screens (PubChem)
Ecoli rRNA inh: reduced GFP signal of wild-type E. coli, primary screen, bacterial rRNA inhibitor project, GFP/RFP fluorescence, OD600, single point. E. coli WT GFP vs humanized-ribosome RFP mutants, 24 h; active compounds read low; DMSO median 0, no signal -100. GFP signal change (wild-type ribosome), % (concentration not given with the values). 350,000 compounds, 1.6% hits;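 active = significant combined selectivity score with lowered wild-type GFP, culture density cut under 30%, mutant RFP and density less affected; inactive = any of these conditions unmet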
MLL AF4-AF9 inh: inhibitors of AF4 peptide binding to AF9, primary screen, biochemical, AlphaScreen, biotin-AF4 peptide, FLAG-AF9, single point; Protein AF-9 (Homo sapiens), P42568; inhibition, % at 10 µM; 350,000 compounds, 0.47% hits; AID 651704, 2012;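 active = every replicate reaching a set inhibition limit, whatever the replicate mean, cut at about 25% in these data; inconclusive = mean inhibition reaches that limit but some replicates miss it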
Target sequence (P42568 whole entry, looked up): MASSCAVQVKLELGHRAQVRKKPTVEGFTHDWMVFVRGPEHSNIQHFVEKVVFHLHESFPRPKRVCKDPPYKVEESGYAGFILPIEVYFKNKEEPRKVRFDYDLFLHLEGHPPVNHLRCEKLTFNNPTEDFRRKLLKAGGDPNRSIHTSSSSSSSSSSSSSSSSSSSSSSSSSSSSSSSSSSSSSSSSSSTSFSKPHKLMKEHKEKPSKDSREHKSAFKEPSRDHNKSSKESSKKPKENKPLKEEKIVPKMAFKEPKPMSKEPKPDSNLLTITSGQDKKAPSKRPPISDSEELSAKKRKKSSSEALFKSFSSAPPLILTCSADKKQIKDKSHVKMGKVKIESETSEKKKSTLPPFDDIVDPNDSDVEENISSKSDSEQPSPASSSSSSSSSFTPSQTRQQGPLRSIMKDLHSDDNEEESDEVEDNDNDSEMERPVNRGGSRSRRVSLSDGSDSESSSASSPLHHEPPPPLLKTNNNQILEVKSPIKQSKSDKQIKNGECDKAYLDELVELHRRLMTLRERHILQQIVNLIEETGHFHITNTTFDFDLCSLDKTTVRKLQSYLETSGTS
esBAF inh: Bmi1 luciferase reporter increase in mESCs, primary screen, esBAF inhibitor project, mouse ES cells, Bmi1 luciferase knock-in, single point; 24 h; 100% = twice the neutral-well signal; reporter increase, % at 12.5 µM; 350,000 compounds, 2% hits; AID 602393, 2012; in the data active = activation above about 40%; inconclusive = no clear call, values can overlap the other calls;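 also: a rise in the Bmi1 reporter signal indicates esBAF inhibition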
MITF act: activators of MITF-driven TRPM1 promoter reporter, primary screen, cell-based, SK-MEL-5, luciferase, single point | SK-MEL-5 TRPM1-promoter luciferase, 24 h; % of positive control, neutral wells = 0 | AID 588334, 2011 | 300,000 compounds, 0.75% hits | activation, % at 12.5 µM;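 active = mean activation of at least 80% with every replicate also reaching 80%; inconclusive = mean reaches 80% but some replicate falls short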
Wnt bcat act: Wnt/beta-catenin pathway activators, primary screen, cell-based, plate reader, single point | AID 743398, 2014 | Wnt/beta-catenin reporter cell assay, activator | activation, % at 9.35 µM | 300,000 compounds, 1.2% hits; in the data active = activation above about 30%, passing the limit was not always enough; inconclusive = no clear call, values can overlap the other calls
A number is an active result; - = inactive; ? = inconclusive; . = not tested or not shown. The list is not random: actives were taken first. Their share in the collection is about 3.7%.

SMILES	Ecoli rRNA inh	MLL AF4-AF9 inh	esBAF inh	MITF act	Wnt bcat act
C=C(C)Cn1c(=O)c2c(nc3n2CCCN3Cc2ccccc2)n(C)c1=O	-28	-	-	-	-
Cc1ccc(C(=O)Nc2cccc(C(=O)NC3CCCC3)c2)cc1	-	-	50	-	-
CCOc1cccc2cc(C(=O)N3CC(C)OC(C)C3)c(=O)oc12 (stereo not drawn)	-	-	-	-	-
CC1(C)Cc2c(sc3nc(-c4cc5ccccc5o4)n(N)c(=O)c23)CO1	.	.	48.3	129.4	.
CCC[C@@H](CN1CCC[C@H]1CN1C(N)=NC[C@H]1CC(C)C)N1C[C@@H]([C@H](C)CC)N(CCc2ccc(Cl)c(Cl)c2)C1=N	-	25.4	-	-	-
Cc1cc(OC(C)C(N)=O)nc(-c2ccccc2)n1 (stereo not drawn)	-	-	-	-	39
O=C(NC(=O)c1ccccc1)Nc1ccc(Cl)cn1	-	-	-	-	35
Cc1noc(C)c1S(=O)(=O)Nc1ccc2c(c1)C(=O)N([C@H](C)CO)C[C@@H](C)[C@H](CN(C)C(=O)Nc1ccc(C(F)(F)F)cc1)OCCCC[C@@H](C)O2	-	-	-	.	.
S=C(NCc1cccs1)Nc1cccc(Cl)c1	-	-	-	-	-
O=C(Nc1ccc(Cl)cn1)c1ccccc1F	.	.	.	-	39
N#Cc1ccc(C#Cc2ccc3oc4ccccc4c(=O)c3c2)cc1	-	-	-	-	-
Cc1ccccc1NS(=O)(=O)c1cc(C(=O)N2CCc3ccccc3C2)ccc1C	.	.	-	-	-
Cc1ccc(NC(=O)c2cnn(-c3ccccc3)c2NC(=O)c2ccco2)cc1C	.	.	55	-	-
Cc1cc(N2CCC(C(N)=O)CC2)nc(-c2ccccc2)n1	.	.	-	.	.
CCOc1ccc(-c2nnc(SCC(=O)N3CCOCC3)o2)cc1	.	.	-	.	-
O=C(/C=C/c1ccccc1)Nc1cccc(C(=O)NCCCCc2ccccc2)c1	-	-	43	-	-
COc1ccc(OC)c(N/C(=N/c2nc(C)cc(C)n2)NC(C)=O)c1	-	27	-	.	-
COc1ccc2c(c1)Cc1sc(NC(=O)c3cccs3)nc1-2	.	.	83	-	.
O=C1N/C(=N\S(=O)(=O)Cc2ccccc2)S/C1=C/c1cc([N+](=O)[O-])ccc1O	-20	.	.	-	-
COc1cccc(-c2nc(=S)c3c(o2)CCCC3)c1	-	-	.	.	-
O=C(CCC(=O)N1CCOc2ccc(Cl)cc21)NCCN1CCOCC1	-	-	-	.	-
O=C(NC1CCCCCC1)C(=S)NC1CCCCC1	-	-	.	-	33
COc1ccc(NC(=O)NCCN2C(=O)C3C4C=CC(C4)C3C2=O)cc1 (stereo not drawn)	-	-	58.2	-	-
COc1cc(/C=C2\CCc3ccccc3C2=O)cc(OC)c1OC	.	.	-	-	-
O=C(Nc1nc2ccccc2s1)c1ccc(F)cc1	-	-	-	-	46.7
SMILES	Ecoli rRNA inh	MLL AF4-AF9 inh	esBAF inh	MITF act	Wnt bcat act
Cc1sc2ncn(/N=C/c3ccco3)c(=O)c2c1C	-	-	49	-	-
Cn1ncc([N+](=O)[O-])c1C(=O)Nc1ccc(Cl)cc1	-	-	-	-	-
Clc1ccc2c(c1)[C@H]1OCC[C@H]1[C@@H](c1ccco1)N2	-	-	48.4	-	-
O=c1c2ccccc2nc(SCc2nnc(-c3ccccc3Br)o2)n1-c1ccccc1	-	-	-	-	-
Cc1ccc(-n2c(C)cc(C=C(C#N)C#N)c2C)cc1	.	.	-	-	-
O=C(NNCc1ccccc1)c1ccccc1	-	-	-	-	-
COc1ccccc1/C=N/n1c(N)c(S(=O)(=O)c2cccs2)c2nc3ccccc3nc21	.	.	41	.	.
CC(=O)Nc1cccc(-c2ccnc3c2CC(C(=O)Nc2ccc4c(c2)OCO4)O3)c1 (stereo not drawn)	-22	-	-	.	-
O=C(COc1ccc(Cl)cc1)NNC(=O)c1ccncc1	-	-	-	-	-
Cc1oc(C(=O)O)cc1COc1ccccc1Cl	.	.	-	-	59
CCCCc1nc2ccccc2c(=O)n1NC(=O)c1c(O)c2c(n(CC(C)C)c1=O)CCCC2	.	.	-	.	-
S=C(NCCc1ccccc1)N/N=C/c1ccc(Cl)cc1	-28	-	.	-	-
COCc1cc(C)nc2sc(C(=O)Nc3ccc(OC)cc3)c(N)c12	-	-	-	.	-
O=C(CN1C(=O)c2ccccc2S1(=O)=O)c1ccc2c(c1)OCCO2	-	.	.	.	-
COCC(=O)OCc1cc2cccc(C)c2[nH]c1=O	-	-	.	-	42
COC(=O)CN1C(=S)N(c2ccc(Cl)cc2)C(=O)C1CC(=O)Nc1ccc(F)cc1 (stereo not drawn)	-24.9	-	.	-	-
CN1CCN(CCC(=O)N/N=C/c2ccccn2)CC1	-	-	-	-	-
COc1cccc(-c2ccc3c(c2)C2CC3CCN2C(C)=O)c1 (stereo not drawn)	-	-	-	-	-
Cc1occc1C(=O)N/N=C/C(Br)=C\c1ccccc1	-	-	.	.	58
Cc1ccc(-c2c(C)sc(=NC(=O)c3ccco3)n2C)cc1	.	.	56.8	100.2	.
CN(/N=C/c1ccncc1)c1cnc2ccccc2n1	-	-	.	-	37
COc1cccc(NC(=O)Nc2ccc3c(c2)OCO3)c1	-	-	61	-	40
Cc1ccc(CNC(=O)c2cc(=O)c3cc(C)ccc3o2)cc1	-	-	-	-	-
O=C(Nc1ccccc1Cl)C1(c2ccccc2)CC1(Cl)Cl (stereo not drawn)	.	.	.	-	-
C#Cc1ccc([C@H]2C=C(C(=O)N3CCCCCCC3)O[C@@H](OCC)[C@@H]2CCCO)cc1	.	-	.	.	.
SMILES	Ecoli rRNA inh	MLL AF4-AF9 inh	esBAF inh	MITF act	Wnt bcat act
COc1ccc2nc(NC(C)=O)sc2c1	.	.	-	-	?
COCCn1c(/C=C/c2ccccc2)nc2ccccc21	-	-	37	97	-
CC(C(=O)NC1CCCCC1)N(Cc1ccccc1)C(=O)c1snc(C(N)=O)c1N (stereo not drawn)	-	-	-	-	-
C=CCOc1cccc(C2/C(=C(/O)c3ccc4c(c3)CC(C)O4)C(=O)C(=O)N2CCN2CCOCC2)c1 (stereo not drawn)	-	-	-	-	-
C=CCn1c(SCC(=O)Nc2c(C)nn(Cc3ccccc3)c2C)nnc1C(O)c1ccccc1 (stereo not drawn)	.	.	-	-	-
CCCSc1oc(-c2ccco2)nc1S(=O)(=O)c1ccccc1	.	.	-	-	-
COc1cc(/C=C/c2ccc3cccc(O)c3n2)cc(Cl)c1OC	-	-	-	-	47
Cc1cccc(-n2c(C)nc3sccc3c2=O)c1	.	.	-	.	.
COc1ccc(/C=C2\SC(=S)N(CC(=O)OCC(=O)Nc3cc(Cl)cc(Cl)c3)C2=O)cc1	-	-	.	-	38
O=c1cnn(-c2ccc(Cl)cc2Cl)c(-c2ccccc2)c1	.	.	48.7	-	.
CC1(C)NC(=O)N(CCOCCOc2ccc3ccccc3c2Br)C1=O	.	.	?	-	-
Cn1nc([N+](=O)[O-])nc1Sc1nnnn1-c1ccc(C(=O)O)cc1	-	-	.	-	-
